PubChem BioAssay (NCATS)
Results filed as inconclusive are left out. A call without a number means that no potency is given here. Calls of active or inactive are those of the source. Unless noted, calls come from the whole dose curve; as a rule, active = well fitted curve in the direction sought with a large enough effect; inconclusive = small, poorly fitted or top-dose-only effect, or another doubt; inactive = no such curve, though single readings can be large; an effect the other way counts as inactive or inconclusive.

What was measured:
[1] = Cell Viability - BJ (AID 421; calls by dose curve;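 note: potency is the fitted concentration of half-maximal effect; cells exposed to compound for 40 hours at 37 °C before readout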); details: BJ fibroblast viability, qHTS
How it was run: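 Luminescent ATP signal (CellTiter-Glo, 20 min at room temperature) served as the read-out of viable BJ cells after 40 hours of compound treatment. Responses were scaled between DMSO and 100 uM tamoxifen, and AC50 values were obtained by Hill modeling.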

[2] = Cell Viability - Jurkat (AID 426;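 active = dose-dependent loss of cell ATP signal giving a full or clear fitted curve, ranked by lower potency value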;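 note: potency is the fitted concentration of half-maximal effect; cells exposed to compound for 40 hours at 37 °C before ATP read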); details: qHTS
How it was run: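 Cells of the human T-cell leukemia line Jurkat (E6-1) are seeded at 5000 per well, treated with compound across a concentration range for 40 hours at 37 °C, then lysed with CellTiter-Glo; luminescence reports ATP.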

[3] = Cell Viability - Hek293 (AID 427;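 active = compounds whose dose-response curve shows a full or clear partial loss of cell viability, called from curve shape rather than a numeric limit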;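 note: potency is the fitted concentration of half-maximal effect; cells exposed to compound for 40 hours at 37 °C before reading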); details: qHTS
How it was run: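 Luminescent ATP read-out (CellTiter-Glo, 20 min RT) after 40 hr compound exposure at 37 °C in complete medium. Signal normalized to DMSO (basal) and 100 uM tamoxifen (100% inhibition); concentration-response fitted with the standard Hill equation to give AC50.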

[4] = Cell Viability - HepG2 (AID 433; calls by dose curve;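 note: potency is the fitted concentration of half-maximal effect; potency for ATP loss meaning cytotoxicity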); details: qHTS
How it was run: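 HepG2 hepatocellular carcinoma cells (1500/well) were treated with compounds for 40 h at 37 °C in complete medium; intracellular ATP was read by CellTiter-Glo luminescence. Data were normalized to DMSO and 100 uM tamoxifen, and AC50 came from Hill fits.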

[5] = Cell Viability - SK-N-SH (AID 435; calls by dose curve;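 note: potency is the fitted concentration of half-maximal effect; compound exposure lasted 40 h at 37 °C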); details: SK-N-SH neuroblastoma cell viability qHTS
How it was run: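 SK-N-SH human neuroblastoma cells (1500/well) were exposed to compounds in complete medium for 40 h at 37 °C, and intracellular ATP was then measured by CellTiter-Glo luminescence. AC50 was taken from Hill fits, normalized to DMSO and 100 uM tamoxifen.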

[6] = Cell Viability - Renal Proximal Tubule (AID 545); details: renal proximal tubule cells viability; series mostly up to 91.7 µM; note: nearly all actives have a fitted effect of over 40% in size
How it was run: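 Primary rat renal proximal tubule cells (1000/well) were treated with compounds for 40 hr at 37 °C in complete medium. Intracellular ATP was measured by CellTiter-Glo luminescence, and AC50 values came from Hill-equation fits of concentration-response data.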

[7] = Cellular Toxicity (caspase-3) HUV-EC-C (AID 656); details: HUV-EC-C cells, caspase-3 activation (apoptosis), vehicle = 0, 100 µM tamoxifen = 100%; series mostly up to 92.2 µM
How it was run: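 HUV-EC-C endothelial cells, 1000/well, were pre-incubated 5 hr at 37°C, then exposed to compounds for 16 hr at 37°C. Caspase-Glo 3/7 luminescence was read after 20 min at room temperature. AC50 came from Hill fits, normalized to DMSO and 100 uM tamoxifen.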

[8] = Cellular Toxicity (caspase-3) SHSY5Y (AID 657); details: SH-SY5Y caspase-3 activation, DMSO zero, 10 µM staurosporine = 100%; series mostly up to 91.7 µM
How it was run: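 SH-SY5Y human neuroblastoma cells (1500/well) were treated with compounds for 16 h at 37 °C, then Caspase-Glo 3/7 luminescence was read after 1 h at room temperature. Data normalized to DMSO and 10 uM staurosporine; AC50 from Hill fits.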

[9] = Cellular Toxicity (caspase-3) MRC-5 (AID 659); details: MRC-5 cells, luminescence, normalized: DMSO 0%, 10 µM staurosporine 100%; series mostly up to 91.7 µM
How it was run: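 MRC-5 fibroblasts, 1500/well; 16 h cpd, 37 °C; Caspase-Glo 3/7, 1 h RT; lumi read. Norm: DMSO = 0%, 10 uM staurosporine = 100%. Hill-fit AC50 from qHTS conc-response.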

[10] = MultiTox-Fluor Cytotoxicity Assay - LYMP1-002 - Live Cells (AID 955); details: LYMP1-002 lymphoblastoid live-cell protease fluorescence viability; series mostly up to 46.1 µM
How it was run: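 Cells were seeded at 2500 per well and incubated 5 hr. Compounds were then added for 16 hr at 37 C, followed by MultiTox-Fluor reagent for 60 min at room temperature and fluorescence reading of viable-cell protease signal.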

[11] = Cell Viability - LYMP1-003 - Assay at 24 hr (AID 963); details: LYMP1-003 lymphoblastoid cell viability; series mostly up to 92.2 µM
How it was run: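 Cytotoxicity is scored as a concentration-dependent fall in ATP-linked luciferase signal in human lymphoblastoid LYMP1-003 cells treated 24 hr at 37 C in complete culture medium.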

[12] = Cell Viability - LYMP2-009 (AID 968); details: LYMP2-009 lymphoblastoid cell viability; series mostly up to 92.2 µM; note: nearly all actives have a fitted effect of over 55% in size
[13] = Cell Viability - LYMP2-017 (AID 972); details: LYMP2-017 lymphoblastoid cell viability; series mostly up to 92.2 µM; note: nearly all actives have a fitted effect of over 55% in size
How it was run: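 Cytotoxicity is scored as a concentration-dependent drop in cellular ATP in a human lymphoblastoid line after 24 hr treatment at 37 C. Values are AC50s from Hill-equation modelling.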

[14] = Cell Viability - LYMP2-025 (AID 976); details: LYMP2-025 lymphoblastoid cell viability; series mostly up to 92.2 µM
How it was run: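 Acute cytotoxicity is scored as a concentration-dependent fall in intracellular ATP, measured by luciferase luminescence, in human lymphoblastoid LYMP2-025 cells exposed to compound for 24 hours at 37 C. AC50 values come from standard Hill fits.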

[15] = Cell Viability - LYMP2-016 (AID 984); details: LYMP2-016 lymphoblastoid cell viability, qHTS; series mostly up to 92.2 µM; note: nearly all actives have a fitted effect of over 55% in size
How it was run: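 Human lymphoblastoid cells (LYMP2-016), 2500/well in complete medium, preincubated 5 hr at 37 C, then compound-treated 24 hr at 37 C. Intracellular ATP read by CellTiter-Glo luminescence after 30 min at room temperature; AC50 from Hill-equation concentration-response fits.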

[16] = Cell Viability - LYMP2-024 (AID 988); details: LYMP2-024 lymphoblastoid cell viability; series mostly up to 92.2 µM; note: nearly all actives have a fitted effect of over 60% in size
How it was run: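 qHTS cytotoxicity, human lymphoblastoid line, complete medium; 24 h cpd treatment, 37 C; CellTiter-Glo ATP luminescence readout; tetraoctylammonium bromide positive control; AC50 via Hill fit.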

[17] = qHTS Assay for Identification of Small Molecule Inducers of Hypoxia Response (AID 2120; active = well fitted curve in the direction sought with a large enough effect in the signal ratio, with a control signal flat, not every such curve was filed as active; the % refers to the signal ratio); details: hypoxia response reporter cells, beta-lactamase ratio readout; series mostly up to 104 µM
How it was run: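 Cell-based qHTS for reporter induction: hypoxia response element controlled beta-lactamase in ME-180 cells. Compounds incubated 17 h at 37 degrees C; activity from blue/green (460/530 nm) ratio, inducers ranked by AC50.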

[18] = qHTS assay for small molecule agonists of retinoid X receptor alpha signaling (AID 588544); details: HEK293T RXRa-UAS-bla, beta-lactamase reporter, 18 h; 530 nm emission
[19] = target: Peroxisome proliferator-activated receptor alpha (Homo sapiens) (UniProt Q07869); assay: qHTS assay for small molecule agonists of the peroxisome proliferator-activated receptor alpha (PPARalpha) signaling pathway (AID 651778); details: PathHunter PPARalpha complementation, chemiluminescence, 6 h; stronger effect = higher value
Sequence of Peroxisome proliferator-activated receptor alpha (Homo sapiens) (Q07869 whole entry, looked up, the tested form may be a part): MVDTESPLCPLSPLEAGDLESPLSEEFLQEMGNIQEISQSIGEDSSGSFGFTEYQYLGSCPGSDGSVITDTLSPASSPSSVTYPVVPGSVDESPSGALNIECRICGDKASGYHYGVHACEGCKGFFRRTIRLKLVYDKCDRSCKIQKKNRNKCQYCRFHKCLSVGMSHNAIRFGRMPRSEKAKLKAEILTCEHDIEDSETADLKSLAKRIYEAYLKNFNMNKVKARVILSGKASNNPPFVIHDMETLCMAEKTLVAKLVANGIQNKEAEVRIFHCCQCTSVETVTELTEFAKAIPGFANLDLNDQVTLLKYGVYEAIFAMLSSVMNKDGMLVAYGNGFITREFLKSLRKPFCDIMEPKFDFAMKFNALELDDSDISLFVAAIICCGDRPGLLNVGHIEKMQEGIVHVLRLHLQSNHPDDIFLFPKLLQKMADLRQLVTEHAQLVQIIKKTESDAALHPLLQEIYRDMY
How it was run: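 Enzyme-fragment complementation assay in which ligand-bound PPARalpha translocates and forms an active enzyme that generates chemiluminescence. Cells were plated overnight, exposed to compound for 6 hr at 37 C, and then given detection reagent for 60 min at room temperature.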

[20] = qHTS assay for small molecule agonists of the antioxidant response element (ARE) signaling pathway measured by Nrf2-dependant transcriptional activity - cell viability counter screen (AID 720653; active = well fitted curve in the direction sought with a large enough effect in the repeat runs; an effect the other way counts as inactive or inconclusive); details: ARE-bla HepG2 viability, CellTiter-Glo ATP luminescence, 16 h; stronger effect = lower value
How it was run: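 ARE-bla HepG2 cells treated with compounds for 16 h at 37C; this counter screen measures viability as intracellular ATP by CellTiter-Glo luminescence after 30 min at room temperature.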

| Compound | Potency [1] | Potency [2] | Potency [3] | Potency [4] | Potency [5] | outcome [6] | outcome [7] | outcome [8] | outcome [9] | outcome [10] | outcome [11] | Potency [12] | Potency [13] | Potency [14] | Potency [15] | Potency [16] | Potency [17] | max response [18] [%] | max response [19] | max response [20] |
| --- | --- | --- | --- | --- | --- | --- | --- | --- | --- | --- | --- | --- | --- | --- | --- | --- | --- | --- | --- | --- |
| FC(Cl)(Cl)Cl | > 92 µM (inactive) | > 92 µM (inactive) | > 92 µM (inactive) | > 92 µM (inactive) | > 92 µM (inactive) | inactive | inactive | inactive | inactive | inactive | inactive | inactive | inactive | inactive | inactive | inactive | inactive | -11.5 | -4.74% (inactive) | -4.09% (inactive) |
| Nc1ccc([N+](=O)[O-])cc1[N+](=O)[O-] | > 92 µM (inactive) | > 92 µM (inactive) | > 92 µM (inactive) | > 92 µM (inactive) | > 92 µM (inactive) | inactive | inactive | inactive | inactive | inactive | inactive | inactive | inactive | inactive | inactive | inactive | inactive | -7.45 | -8.48% (inactive) | -10.3% (inactive) |
| O=C(Cc1ccccc1)OCc1ccccc1 | > 92 µM (inactive) | > 92 µM (inactive) | > 92 µM (inactive) | > 92 µM (inactive) | > 92 µM (inactive) | inactive | inactive | inactive | inactive | inactive | inactive | inactive | inactive | inactive | inactive | inactive | inactive | 10.7 | 0.258% (inactive) | -10.2% (inactive) |
| CCCCCC[N+](=O)[O-] | > 92 µM (inactive) | > 92 µM (inactive) | > 92 µM (inactive) | > 92 µM (inactive) | > 92 µM (inactive) | inactive | inactive | inactive | inactive | inactive | inactive | inactive | inactive | inactive | inactive | inactive | inactive | -16.5 | 6.24% (inactive) | 8% (inactive) |
| C=C(Cl)CSC(=S)N(CC)CC | > 92 µM (inactive) | > 92 µM (inactive) | > 92 µM (inactive) | > 92 µM (inactive) | > 92 µM (inactive) | inactive | inactive | inactive | inactive | inactive | inactive |  |  | inactive | inactive |  | inactive | -16.2 | 11.5% (inactive) | -13% (inactive) |
| [N-]=[N+]=[N-] | > 92 µM (inactive) | > 92 µM (inactive) | > 92 µM (inactive) | > 92 µM (inactive) | > 92 µM (inactive) | inactive | inactive | inactive | inactive | inactive | inactive | inactive | inactive | inactive | inactive | inactive | inactive | -2.08 | -3.11% (inactive) | -8.07% (inactive) |
| Nc1ccc(Cl)c(Cl)c1 | > 92 µM (inactive) | > 92 µM (inactive) | > 92 µM (inactive) | > 92 µM (inactive) | > 92 µM (inactive) | inactive | inactive | inactive | inactive | inactive | inactive | inactive | inactive | inactive | inactive | inactive | inactive | 3.91 | -1.3% (inactive) | -17.9% (inactive) |
| CC(C)CON=O | > 92 µM (inactive) | > 92 µM (inactive) | > 92 µM (inactive) | > 92 µM (inactive) | > 92 µM (inactive) | inactive | inactive | inactive | inactive | inactive | inactive | inactive | inactive | inactive | inactive | inactive | inactive | 6.03 | -1.42% (inactive) | 3.18% (inactive) |
